Assay results as given in PubChem BioAssay (Tox21).
Inconclusive results are not listed. Entries that show only a call come without a potency. Values without a mark were called inactive. Activity calls are given as the source filed them. Unless noted, the call rests on the fitted dose curve; in most records, active means well fitted curve in the direction sought with a large enough effect in the repeat runs; inconclusive means weak or mixed curves; inactive means no such curve, though single readings can be large; an effect the other way counts as inactive or inconclusive.

Experiments:
[1] = qHTS assay to identify small molecule antagonists of the peroxisome proliferator-activated receptor delta (PPARd) signaling pathway - cell viability counter screen (AID 743213); further: nearly all actives have a fitted effect of over 50% in size; further: potency means the concentration at half of the fitted maximal effect
Method in brief: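 HEK293H PPARd UAS-bla cells, 5 h pre-incubation, compound + L165041 300 nM final, 17 h 37 C; B/G FRET substrate 2 h RT; then CellTiter-Glo 30 min RT, luminescence.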

[2] = qHTS assay to identify small molecule agonists of the farnesoid-X-receptor (FXR) signaling pathway - cell viability counter screen (AID 743218); further: nearly all actives have a fitted effect of over 45% in size; further: potency means the concentration at half of the fitted maximal effect
Method in brief: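 FXR-UAS-bla HEK 293T cells, plated 5 h at 37 C, were exposed to compounds for 16 h at 37 C. CellTiter-Glo was then added to the same wells as the bla readout; luminescence read after 30 min at room temperature.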

[3] = qHTS assay to identify small molecule antagonists of the farnesoid-X-receptor (FXR) signaling pathway - cell viability counter screen (AID 743221; active means well fitted cell-killing curve with a large enough effect in the repeat runs, not every such curve was filed as active; further: nearly all actives have a fitted effect of over 50% in size; further: potency means the concentration at half of the fitted maximal effect)
Method in brief: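 GeneBLAzer FXR-UAS-bla HEK 293T cells, compound plus chenodeoxycholic acid (50 uM final), 16 h at 37 C. CellTiter-Glo added to the same wells after the beta-lactamase read; luminescence read after 30 min at room temperature as viability.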

[4] = qHTS assay to identify small molecule agonists of the vitamin D receptor (VDR) signaling pathway - cell viability counter screen (AID 743224); further: nearly all actives have a fitted effect of over 50% in size; further: potency means the concentration at half of the fitted maximal effect
Method in brief: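 VDR-bla cells were preincubated 4 h at 37C/5% CO2, then exposed to compounds for 16 h. After the 2 h room-temperature bla FRET read, CellTiter-Glo was added to the same wells and luminescence read after 30 min.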

[5] = qHTS assay to identify small molecule antagonists of the vitamin D receptor (VDR) signaling pathway - cell viability counter screen (AID 743225); further: nearly all actives have a fitted effect of over 50% in size; further: potency means the concentration at half of the fitted maximal effect
Method in brief: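 VDR-UAS-bla HEK 293T cells were plated and incubated 4 h at 37C, then dosed with compound plus 3 nM (final) 1-alpha,25-dihydroxyvitamin D3 for 16 h. After the 2 h beta-lactamase read, viability in the same wells was read as CellTiter-Glo luminescence after 30 min at room temperature.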

[6] = qHTS assay to identify small molecule antagonists of the retinoid-related orphan receptor gamma (ROR-gamma) signaling pathway - cell viability counter screen (AID 1159520); further: nearly all actives have a fitted effect of over 50% in size; further: potency means the concentration at half of the fitted maximal effect
Method in brief: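 Tet-on ROR gamma CHO cells were given compounds for 2 hr, then doxycycline hyclate at 1 uM final, and incubated 16 hr at 37 C. Viability was measured as ATP content by CellTiter-Glo luminescence.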

[7] = qHTS assay to identify small molecule agonists of the AP-1 signaling pathway - cell viability counter screen (AID 1159525; calls by dose curve; further: nearly all actives have a fitted effect of over 55% in size; further: potency means the concentration at half of the fitted maximal effect)
Method in brief: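 AP-1-bla ME-180 cells in Opti-MEM with 0.5% dialyzed FBS, compound exposure 5 h at 37 C in 15-point titration. Viability read in the same wells as ATP content by CellTiter-Glo luminescence, normalised to tetra-n-octylammonium bromide and DMSO controls.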

[8] = qHTS assay to identify small molecule agonists of the RXR signaling pathway - cell viability counter screen (AID 1159529); further: nearly all actives have a fitted effect of over 50% in size; further: potency means the concentration at half of the fitted maximal effect
Method in brief: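 RXR-alpha-UAS-bla HEK 293T cells in medium with 2% charcoal-stripped FBS were pre-incubated 5 hr, then compound-treated 16 hr at 37 C. Viability was read by CellTiter-Glo luminescence in the same wells as the beta-lactamase assay, with tetraoctyl ammonium bromide as positive control.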

[9] = qHTS assay to identify small molecule agonists of the AP-1 signaling pathway (AID 1159526; calls by dose curve; further: potency means the concentration at half of the fitted maximal effect)
[10] = target: Retinoic acid receptor RXR-alpha (Homo sapiens) (UniProt P19793); experiment: qHTS assay to identify small molecule agonists of the RXR signaling pathway (AID 1159527; calls by dose curve; further: nearly all actives have a fitted effect of over 35% in size)
Retinoic acid receptor RXR-alpha (Homo sapiens), sequence (P19793 whole entry, looked up): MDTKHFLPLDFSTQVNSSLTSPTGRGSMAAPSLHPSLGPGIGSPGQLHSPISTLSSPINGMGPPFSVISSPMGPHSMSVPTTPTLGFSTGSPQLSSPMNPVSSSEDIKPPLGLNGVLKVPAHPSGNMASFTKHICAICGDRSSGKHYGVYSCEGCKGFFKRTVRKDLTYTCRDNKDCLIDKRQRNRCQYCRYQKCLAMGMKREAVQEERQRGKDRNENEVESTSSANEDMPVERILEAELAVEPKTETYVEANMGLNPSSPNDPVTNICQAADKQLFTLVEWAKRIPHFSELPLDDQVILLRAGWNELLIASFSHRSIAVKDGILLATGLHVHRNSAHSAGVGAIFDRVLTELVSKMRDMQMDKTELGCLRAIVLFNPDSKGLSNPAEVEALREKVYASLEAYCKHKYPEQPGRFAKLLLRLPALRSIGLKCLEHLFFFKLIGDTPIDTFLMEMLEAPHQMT
Method in brief: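 GeneBLAzer RXR-alpha-UAS-bla HEK 293T cells in 2% charcoal-stripped FBS medium were exposed to compounds for 16 hr at 37 C in agonist mode. Beta-lactamase reporter read as 460/530 nm FRET ratio after 2 hr substrate loading.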

[11] = qHTS assay to identify small molecule antagonists of the retinoid acid receptor (RAR) signaling pathway - cell viability counter screen (AID 1159551); further: nearly all actives have a fitted effect of over 35% in size
Method in brief: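 C3RL4 cells were seeded overnight at 37 C, then treated with compounds plus 1 uM (final) retinol for 6 h at 37 C. Viability was read as ATP by CellTiter-Glo luminescence after 30 min at room temperature.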

[12] = qHTS assay to identify small molecule antagonists of the retinoic acid receptor (RAR) signaling pathway (AID 1159552; further: nearly all actives have a fitted effect of over 50% in size; further: potency means the concentration at half of the fitted maximal effect)
Method in brief: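 Retinol signaling pathway inhibitors screened in C3RL4 RARE-luciferase reporter cells seeded overnight at 37 C, then compounds added with 1 uM (final) retinol as pathway substrate. After 6 hr at 37 C, luciferase luminescence read after 30 min at room temperature.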

[13] = qHTS assay to identify small molecule agonists of the retinoic acid receptor (RAR) signaling pathway (AID 1159553); further: potency means the concentration at half of the fitted maximal effect
Method in brief: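 C3RL4 cells carrying a RARE luciferase reporter were plated overnight at 37 C, then exposed to compounds in DMSO for 6 hr at 37 C and 5% CO2. Luminescence was read 30 min after luciferase reagent addition at room temperature.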

[14] = target: Peroxisome proliferator-activated receptor delta (Homo sapiens) (UniProt Q03181); experiment: qHTS assay to identify small molecule antagonists of the peroxisome proliferator-activated receptor delta (PPARd) signaling pathway (AID 743215; active means well fitted inhibition curve with a large enough effect in the signal ratio in the repeat runs, not every such curve was filed as active; the % refers to the signal ratio;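 further: cells stimulated with agonist L165041 at 300 nM final during compound exposure; series mostly up to about 62 µM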)
Peroxisome proliferator-activated receptor delta (Homo sapiens), sequence (Q03181 whole entry, looked up): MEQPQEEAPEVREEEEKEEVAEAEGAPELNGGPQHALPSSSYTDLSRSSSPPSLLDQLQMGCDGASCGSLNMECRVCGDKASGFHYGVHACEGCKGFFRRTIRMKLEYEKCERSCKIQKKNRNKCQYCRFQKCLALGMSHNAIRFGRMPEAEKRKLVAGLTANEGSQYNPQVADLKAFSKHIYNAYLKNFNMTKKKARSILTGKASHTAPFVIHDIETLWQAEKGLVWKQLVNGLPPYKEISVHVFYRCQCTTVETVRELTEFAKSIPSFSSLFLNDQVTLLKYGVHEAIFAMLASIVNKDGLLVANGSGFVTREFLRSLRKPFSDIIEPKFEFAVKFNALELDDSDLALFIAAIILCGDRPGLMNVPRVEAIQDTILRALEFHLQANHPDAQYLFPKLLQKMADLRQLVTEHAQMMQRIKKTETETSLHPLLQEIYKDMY
Method in brief: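 PPARd UAS-bla HEK293H cells were pre-incubated 5 h at 37 C, then given test compounds in DMSO plus agonist L165041 (300 nM final). After 17 h at 37 C, beta-lactamase FRET substrate was added; fluorescence read after 2 h at room temperature.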

[15] = target: Vitamin D3 receptor (Homo sapiens) (UniProt P11473); experiment: qHTS assay to identify small molecule agonists of the vitamin D receptor (VDR) signaling pathway (AID 743222; calls by dose curve)
Vitamin D3 receptor (Homo sapiens), sequence (P11473 whole entry, looked up): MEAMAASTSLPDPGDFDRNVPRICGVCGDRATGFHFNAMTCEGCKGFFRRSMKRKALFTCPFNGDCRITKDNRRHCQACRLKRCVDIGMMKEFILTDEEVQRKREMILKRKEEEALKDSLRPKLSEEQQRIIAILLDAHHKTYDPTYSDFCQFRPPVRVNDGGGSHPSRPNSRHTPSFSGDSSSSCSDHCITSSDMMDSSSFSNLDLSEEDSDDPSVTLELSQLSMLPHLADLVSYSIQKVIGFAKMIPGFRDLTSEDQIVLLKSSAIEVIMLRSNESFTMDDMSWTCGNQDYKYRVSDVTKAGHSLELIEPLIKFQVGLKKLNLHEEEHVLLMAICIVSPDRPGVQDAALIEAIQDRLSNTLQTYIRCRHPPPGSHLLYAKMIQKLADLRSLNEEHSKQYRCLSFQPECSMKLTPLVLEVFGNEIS
Method in brief: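 VDR-bla cells were plated 4 h at 37C/5% CO2, then exposed to compounds in DMSO for 16 h. After LiveBLAzer B/G FRET substrate addition and 2 h at room temperature, beta-lactamase reporter fluorescence was read.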

[16] = target: Vitamin D3 receptor (Homo sapiens) (UniProt P11473); experiment: qHTS assay to identify small molecule antagonists of the vitamin D receptor (VDR) signaling pathway (AID 743223; active means well fitted inhibition curve with a large enough effect in the signal ratio in the repeat runs, not every such curve was filed as active; the % refers to the signal ratio; further: potency means the concentration at half of the fitted maximal effect)
Method in brief: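 VDR-bla cells were treated with compound plus 3 nM final 1alpha,25-dihydroxyvitamin D3 for 16 h at 37C. Beta-lactamase reporter read by B/G FRET substrate fluorescence after 2 h at room temperature. qHTS format.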

[17] = target: Nuclear receptor ROR-gamma (Homo sapiens) (UniProt P51449); experiment: qHTS assay to identify small molecule antagonists of the retinoid-related orphan receptor gamma (ROR-gamma) signaling pathway (AID 1159521)
Method in brief: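 Tet-on ROR-gamma CHO cells with ROR response element-luciferase reporter; compounds added 2 hr before 1 uM doxycycline induction, then 16 hr at 37 C. Antagonism scored as decreased ONE-Glo luminescence.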

| Compound | Potency [1] | Potency [2] | Potency [3] | Potency [4] | Potency [5] | Potency [6] | Potency [7] | Potency [8] | Potency [9] | Potency [10] | Potency [11] | Potency [12] | Potency [13] | Potency [14] | outcome [15] | Potency [16] | Potency [17] |
| --- | --- | --- | --- | --- | --- | --- | --- | --- | --- | --- | --- | --- | --- | --- | --- | --- | --- |
| CN(C[C@@H](CC[N+]12CCC(C3CCCCC3)(CC1)CC2)c1ccc(Cl)c(Cl)c1)C(=O)c1cc(C(F)(F)F)cc(C(F)(F)F)c1 | 24.5 µM (active) | 54.9 µM (active) | 27.5 µM (active) | 17.4 µM (active) | 27.5 µM (active) | 48.6 µM (active) | 43.6 µM (active) | 17.4 µM (active) |  |  |  |  |  |  |  |  |  |
| Nc1c(Br)cc([N+](=O)[O-])cc1Br |  |  |  |  |  | inactive | inactive | inactive | inactive | inactive | inactive | inactive |  |  |  |  |  |
| Cc1ccc2nc(-c3ccc(N)cc3)sc2c1S(=O)(=O)O |  |  | inactive | inactive | inactive | inactive | inactive | inactive | 21.5 µM (active) |  | inactive | inactive | 0.426 µM (active) |  |  |  |  |
| CC1(C)[C@H]2CC[C@]1(C)C(=O)C2 |  |  |  |  |  | inactive | inactive | inactive | 19.5 µM (active) |  |  | inactive |  |  |  |  |  |
| CCN(CC)c1ccc(C=O)c(O)c1 |  |  |  |  |  | inactive | inactive |  | inactive | inactive | inactive | inactive |  |  |  |  |  |
| C=CC(=O)OCC(Br)CBr (centres undefined) |  |  |  |  |  | inactive | inactive | inactive | inactive | inactive | inactive | inactive |  |  |  |  |  |
| O=C1CCCCCCCCCCCCCC1 | inactive | inactive | inactive | inactive | inactive |  | inactive | inactive | inactive | inactive | inactive | inactive | inactive | inactive | inactive | inactive | inactive |
| O=C1OC(=O)c2cc(-c3ccc4c(c3)C(=O)OC4=O)ccc21 | 54.9 µM (active) |  | inactive | 38.9 µM (active) | inactive | inactive | inactive | inactive |  |  |  | inactive |  |  | inactive | inactive |  |
| Cc1cc(F)ccc1-c1cc(N2CC[C@@H](O)[C@H]2CO)ncc1N(C)C(=O)C(C)(C)c1cc(C(F)(F)F)cc(C(F)(F)F)c1 | 13.6 µM (active) | 13.6 µM (active) | 15.3 µM (active) | 10.8 µM (active) | 13.6 µM (active) | 53.6 µM (active) | 17.1 µM (active) | 17.1 µM (active) |  |  | inactive | 42.6 µM (active) |  |  |  | 21.5 µM (active) |  |
| Cc1ccc(Cl)c(N)c1Cl |  |  | inactive | 38.9 µM (active) | inactive | inactive | inactive | 49 µM (active) |  |  | inactive |  |  |  |  |  |  |
| C=CC(=O)O[C@H]1C[C@@H]2CC[C@@]1(C)C2(C)C |  |  |  |  |  | inactive | inactive | inactive | inactive | inactive | inactive | inactive |  |  |  |  |  |
